Consider 14 molecules from PubChem BioAssay.

Active and inactive are the calls of the source.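 Rule for the calls, unless noted: active = inhibition at or above 50% at 10 µM; inactive = inhibition below 50%.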

A short description of test [1]: inhibitors of TNFa-induced NFkB p65 translocation, primary screen, imaging, HUVEC, MLSMR starter and 10KST1 sets (AID 438;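 active = inhibition above 20% together with a positive visual image hit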;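 note: compound added about 3h40 before a 20 min TNFalpha stimulation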;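 for inhibition: signal is the nuclear over cytoplasmic p65 intensity ratio per well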). The settings on record: HUVEC TNFa-induced p65 nuclear translocation; cell count: measured here: nuclei count (cytotoxicity indicator), at 2.08 µM; inhibition: at 2 µM, stronger effect = higher value, 0% TNFa-plus-vehicle, 100% no-TNFa wells.
Test [2] in a line: reduction of polyQ htt aggregates in cells – imaging, exon1htt(103Q)mCFP cells, high-content imaging, primary screen (AID 483;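 active = visual image review flags a hit and inhibition of aggregation exceeds 20%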;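 note: compound exposure lasted 3 days before fixation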;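 for nuclei count: percent of the per-plate median nuclei count of sample wells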). The settings on record: exon1htt(103Q)mCFP cell line, aggregate imaging, at 2 µM; inhibition of aggregation: stronger effect = higher value; nuclei count: measured here: cell count, toxicity.
Test [3] is described as follows: endothelial E-selectin expression blockers – imaging, HUVEC, immunofluorescence, MLSMR starter and 10KST1 sets, primary screen (AID 487;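 active = visually confirmed hit in the image check and inhibition above 20%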;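 for inhibition: signal is fraction of cell area covered by stained E-selectin grains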;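 for nuclei count: 100% = median nuclei count of all wells on the same plate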). The note with it: HUVEC TNFalpha-induced E-selectin immunofluorescence imaging, at 2 µM; inhibition: stronger effect = higher value; nuclei count: measured here: cell number, toxicity.
The target in test [4] is Voltage-gated potassium channel subunit beta-2 (Rattus norvegicus) (UniProt P62483). The test can be described thus: inhibitors of rat Kvbeta2 reductase activity – biochemical, NADPH fluorescence, primary screen (AID 622;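 active = fluorescence slope higher than the sample average by over 3 SD, cut at about -0.22 in these data, passing the limit was not always enough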;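 note: slope of raw intensity against log time taken from 70 to 1610 s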). The note with it: recombinant KvBeta, 4-cyanobenzaldehyde reduction, at 10 µM, stronger effect = higher value.
The target is the same in test [5]. The test can be described thus: enhancers of rat Kvbeta2 NADPH turnover – biochemical, NADPH fluorescence, primary screen (AID 623;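 active = NADPH fluorescence slope more negative than the mean of all samples by about 3 SD, 99.7% confidence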;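 note: fluorescence intensity change per second fitted from 20 to 320 s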). The settings on record: Recombinant KvBeta, NADPH fluorescence decrease slope, 10 min; at 10 µM; stronger effect = lower value.
Test [6] concerns the target Alpha-2C adrenergic receptor (Homo sapiens) (UniProt P18825). The test is described as follows: compounds altering alpha2C-coupled GIRK flux – cell-based, HEK293 alpha2C/GIRK1/2, thallium flux, primary screen (AID 624;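 active = fluorescence slope after compound addition differing from the mean of all screened samples at 99.7% confidence, in either direction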;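 note: slope of fluorescence ratio to pre-addition baseline per second over 15 to 24 s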). The settings on record: thallium flux BTC fluorescence, at 10 µM, actives lie on both sides.
A short description of test [7]: blockers of RIG-like receptor reporter activation – cell-based, Sendai virus stimulus, luciferase, 10K MLSCN set, TLR/RLR signaling modifier project, primary screen (AID 602276).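 Note: firefly luciferase from ISG56 promoter only with Renilla not read in this screen; 0% = Sendai virus plus DMSO and 100% = medium plus DMSO without virus.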 The settings on record: HEK293 RL24 IRF3 luciferase reporter, at 10 µM, stronger effect = higher value. In general terms: In a reporter assay the amount or activity of a reporter protein is the signal.

Test [8] in a line: TLR3 IRF3 reporter activation blockers – cell-based, poly I:C stimulus, luciferase, 10K MLSCN set, primary screen (AID 602277;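 active = inhibition of the reporter signal at or above 50%; inactive = inhibition below 50%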). The note with it: HEK293-TLR3 RL24 IRF3 luciferase reporter, at 10 µM, stronger effect = higher value.

Chain of Voltage-gated potassium channel subunit beta-2 (Rattus norvegicus) (P62483 whole entry, looked up): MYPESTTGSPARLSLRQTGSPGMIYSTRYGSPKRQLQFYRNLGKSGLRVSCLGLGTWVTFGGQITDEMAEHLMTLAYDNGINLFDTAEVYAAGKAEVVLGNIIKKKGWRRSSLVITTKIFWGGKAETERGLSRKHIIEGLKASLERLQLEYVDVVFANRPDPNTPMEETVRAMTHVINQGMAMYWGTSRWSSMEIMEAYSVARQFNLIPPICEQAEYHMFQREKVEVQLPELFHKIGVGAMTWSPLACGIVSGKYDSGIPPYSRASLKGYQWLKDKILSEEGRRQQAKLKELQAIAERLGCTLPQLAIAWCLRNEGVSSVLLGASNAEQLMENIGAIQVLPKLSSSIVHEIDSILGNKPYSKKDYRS
Chain of Alpha-2C adrenergic receptor (Homo sapiens) (P18825 whole entry, looked up): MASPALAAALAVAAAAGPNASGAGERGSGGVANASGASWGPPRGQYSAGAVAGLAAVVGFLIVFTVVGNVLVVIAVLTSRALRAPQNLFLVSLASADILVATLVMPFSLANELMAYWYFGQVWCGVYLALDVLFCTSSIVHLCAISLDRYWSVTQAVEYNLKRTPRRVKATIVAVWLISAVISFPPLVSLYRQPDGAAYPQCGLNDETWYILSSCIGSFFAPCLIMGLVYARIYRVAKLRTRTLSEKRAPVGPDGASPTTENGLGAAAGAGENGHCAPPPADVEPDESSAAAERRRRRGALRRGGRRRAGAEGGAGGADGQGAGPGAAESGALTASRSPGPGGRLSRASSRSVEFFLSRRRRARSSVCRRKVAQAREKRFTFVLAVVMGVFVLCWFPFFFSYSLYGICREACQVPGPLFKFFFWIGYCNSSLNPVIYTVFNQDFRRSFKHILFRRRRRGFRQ

Consider `CCOC(=O)c1ccc(S(=O)(=O)NC2CCCCCCC2)n1C`, for which the cell count in test [1] was found to be 583. Besides, the inhibition (usually the relative decrease from the control value, in per cent) in test [1] is -1% (inactive); in test [3], -42.2% (inactive); in test [7], 17.3% (inactive); in test [8] it was 23.7% (inactive). Also, the inhibition of aggregation in test [2] is 3% (inactive). The results for the nuclei count in test [2] and in test [3] were 95.7% and 123%, respectively. The fluorescence slope in test [4] was -0.614 (inactive). In addition, the NADPH fluorescence slope in test [5] was 5e-06 (inactive). Also, in test [6], the slope is 0.00591 (inactive).

In the case of `Cc1ccc(-c2ccc(=O)n(CCC(=O)NCCN3CCCCC3C)n2)cc1` (centres undefined), the cell count in test [1] came to 216. The inhibition was 4.2% (inactive) in test [1], -4.1% (inactive) in test [3], 1.11% (inactive) in test [7] and 2.82% (inactive) in test [8]. Besides, the inhibition of aggregation in test [2] was -7.7% (inactive). Besides, the results for the nuclei count in test [2] and in test [3] were 86.5% and 100%, respectively. Besides, the fluorescence slope in test [4] was -0.442 (inactive). In test [5], the NADPH fluorescence slope is -2.5e-05 (inactive). Also, in test [6], the slope is 0.00419 (inactive).

Consider `CCCCc1ccc(NC(=O)N[C@H](C(=O)O)C(C)C)cc1`, for which the cell count in test [1] amounted to 388. In addition, the inhibition in test [1] was -19.8% (inactive); in test [3], -26.2% (inactive); in test [7], -0.498% (inactive); in test [8], -7.11% (inactive). Also, in test [2], the inhibition of aggregation is -0.3% (inactive). Also, the results for the nuclei count in test [2] and in test [3] were 89.1% and 84.1%, respectively. In addition, the fluorescence slope in test [4] was -0.481 (inactive). In addition, the NADPH fluorescence slope in test [5] is 1.8e-05 (inactive). In addition, the slope in test [6] was 0.00552 (inactive).

As to `Cc1cc(C)c2c(=O)n(CC(=O)N3CCC(Cc4ccccc4)CC3)sc2n1`, the cell count in test [1] was 611. For the same molecule, the inhibition is 16.6% (inactive) in test [1], -6.1% (inactive) in test [3], 20.7% (inactive) in test [7] and 46.2% (inactive) in test [8]. In addition, the inhibition of aggregation in test [2] is 3% (inactive). Besides, the values for the nuclei count in test [2] and in test [3] were 104% and 121%, respectively. In test [4], the fluorescence slope is -0.559 (inactive). The NADPH fluorescence slope in test [5] is -6.7e-06 (inactive). In test [6], the slope was 0.00614 (inactive).

Turning to `O=C(NCC(=O)N(c1ccc2c(c1)OCCO2)C(C(=O)NC1CCCC1)c1ccco1)c1ccco1` (centres undefined), in test [1], the cell count is 245. In addition, the inhibition in test [1] was 17.9% (inactive); in test [3], 20.3% (inactive); in test [7], -2.48% (inactive); in test [8], -2.78% (inactive). In test [2], the inhibition of aggregation is -23.9% (inactive). Besides, the nuclei count is 83.9% in test [2] and 95.6% in test [3]. In addition, the fluorescence slope in test [4] was -0.409 (inactive). The NADPH fluorescence slope in test [5] is 3.7e-05 (inactive). For the same molecule, in test [6], the slope is 0.00578 (inactive).

Turning to `Cc1ccc(CSC2=NCCN2C(=O)c2ccco2)cc1`, the cell count in test [1] is 661. The inhibition in test [1] was 1.3% (inactive); in test [3] it was -11.6% (inactive); in test [7], -0.0387% (inactive); in test [8] it was 0.194% (inactive). Further, the inhibition of aggregation in test [2] is -14.6% (inactive). The values for the nuclei count in test [2] and in test [3] were 106% and 115%, respectively. Also, in test [4], the fluorescence slope was -0.613 (inactive). The NADPH fluorescence slope in test [5] was -1.3e-05 (inactive). The slope in test [6] is 0.00684 (inactive).

Take `Cc1ccc(Cn2c(SCCN3CCCCC3)nc3c2c(=O)[nH]c(=O)n3C)cc1`: the cell count in test [1] came to 575. Moreover, the inhibition in test [1] was -6.4% (inactive); in test [3] it was 29.9% (inactive); in test [7] it was 3.78% (inactive); in test [8], 32.9% (inactive). Besides, in test [2], the inhibition of aggregation was 5.6% (inactive). Besides, the nuclei count was determined as 71.5% in test [2] and 100% in test [3]. The fluorescence slope in test [4] was -0.577 (inactive). Moreover, in test [5], the NADPH fluorescence slope is -2.5e-05 (inactive). Further, the slope in test [6] was 0.00647 (inactive).

Regarding `COc1ccc(C)cc1S(=O)(=O)Nc1cccnc1`, the cell count in test [1] is 283. For the same molecule, the inhibition in test [1] was 0.4% (inactive); in test [3], -61.4% (inactive); in test [7] it was 25.8% (inactive); in test [8], 25.5% (inactive). Moreover, the inhibition of aggregation in test [2] was 13.9% (inactive). Further, the nuclei count in test [2] was found to be 78.8%; in test [3] it was 90%. The fluorescence slope in test [4] was -0.475 (inactive). The NADPH fluorescence slope in test [5] was -3.8e-05 (inactive). For the same molecule, the slope in test [6] is 0.00515 (inactive).

`Cn1c2c(c(=O)n(C)c1=O)C(c1cccc(Br)c1)C1C(=O)c3ccccc3C1=N2` (centres undefined): the cell count in test [1] was determined as 720. For the same molecule, the inhibition in test [1] was -5.8% (inactive); in test [3] it was 3.3% (inactive); in test [7], 8.12% (inactive); in test [8] it was 12.5% (inactive). For the same molecule, the inhibition of aggregation in test [2] was 2.7% (inactive). Moreover, the nuclei count in test [2] came out at 110%; in test [3], 109%. For the same molecule, the fluorescence slope in test [4] was -0.585 (inactive). The NADPH fluorescence slope in test [5] is -6.2e-05 (inactive). In test [6], the slope is 0.00438 (inactive).

With `CC(C)OC(=O)CSc1nc2cccnc2n1C1CCCCC1`, in test [1], the cell count came to 267. In addition, the inhibition in test [1] was -9.7% (inactive); in test [3], -25.1% (inactive); in test [7], 11.2% (inactive); in test [8], 17.9% (inactive). The inhibition of aggregation in test [2] was -18.5% (inactive). Also, the nuclei count in test [2] came out at 78.8%; in test [3], 106%. Also, the fluorescence slope in test [4] was -0.592 (inactive). The NADPH fluorescence slope in test [5] was -5.3e-05 (inactive). The slope in test [6] is 0.00357 (inactive).

On to `Cn1nnnc1SCC(=O)Nc1ccccc1-c1ccccc1`, for which the cell count in test [1] is 484. The inhibition in test [1] was -8.7% (inactive); in test [3] it was -80.2% (inactive); in test [7], 6.85% (inactive); in test [8], -4.74% (inactive). Besides, in test [2], the inhibition of aggregation is 14.7% (inactive). In addition, the nuclei count in test [2] came out at 87.9%; in test [3] it was 114%. Also, the fluorescence slope in test [4] was -0.302 (inactive). Moreover, the NADPH fluorescence slope in test [5] is -1.3e-05 (inactive). Moreover, the slope in test [6] was 0.00645 (inactive).

Regarding `CCOc1ccc2[nH]c(=O)c(C(c3nnnn3Cc3ccco3)N3CCC(C)CC3)cc2c1` (centres undefined), the cell count in test [1] was 218. The inhibition was 0.8% (inactive) in test [1], -65.3% (inactive) in test [3], 13% (inactive) in test [7] and 20.5% (inactive) in test [8]. Besides, in test [2], the inhibition of aggregation was 13.4% (inactive). Moreover, the nuclei count is 97.1% in test [2] and 82.3% in test [3]. The fluorescence slope in test [4] is -0.539 (inactive). The NADPH fluorescence slope in test [5] is -2.2e-05 (inactive). The slope in test [6] was 0.00417 (inactive).

In the case of `C/C(N)=C(/C#N)C(=O)COC(=O)CCSc1ccccc1`, in test [1], the cell count was 422. The inhibition was 3.1% (inactive) in test [1], -20.4% (inactive) in test [3], 13.7% (inactive) in test [7] and -9.84% (inactive) in test [8]. Moreover, the inhibition of aggregation in test [2] is 7.6% (inactive). Also, the figures for the nuclei count in test [2] and in test [3] were 117% and 107%, respectively. In addition, the fluorescence slope in test [4] is -0.464 (inactive). Besides, the NADPH fluorescence slope in test [5] was -6.7e-05 (inactive). For the same molecule, the slope in test [6] is 0.00505 (inactive).

As for `Cc1ccc(-c2nc(=S)c3c(n2Cc2ccco2)CCCC3)cc1`, the cell count in test [1] was determined as 320. Also, the inhibition is 1% (inactive) in test [1], -22.3% (inactive) in test [3], 16% (inactive) in test [7] and 27.9% (inactive) in test [8]. Further, in test [2], the inhibition of aggregation was -7.2% (inactive). For the same molecule, the nuclei count in test [2] was 77.9%; in test [3] it was 85.5%. The fluorescence slope in test [4] is -0.485 (inactive). Also, the NADPH fluorescence slope in test [5] is -0.00017 (inactive). In addition, the slope in test [6] is 0.00678 (inactive).
